The target in test [1] is Bile acid receptor (Homo sapiens) (UniProt Q96RI1). As to the kind of experiment: qHTS assay for small molecule agonists of farnesoid X receptor signaling (AID 588527).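 Also: series mostly up to about 77 µM; 0% = vehicle basal and 100% = reference agonist.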 The following applies: HEK293T FXR-UAS-bla, beta-lactamase ratio, 16 h; activation: active compounds read high. In outline:
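Read-out: beta-lactamase reporter fluorescence with CCF4 substrate in GeneBLAzer FXR-UAS-bla HEK293T cells, after 16 h compound exposure at 37 C. Response scaled between DMSO basal (0%) and chenodeoxycholic acid at 100 uM (100%).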
For orientation: In qHTS, concentration-response curves come from the screen itself.

The target in test [2] is Peroxisome proliferator-activated receptor delta (Homo sapiens) (UniProt Q03181). As to the kind of experiment: qHTS assay for small molecule agonists of peroxisome proliferator-activated receptor delta signaling (AID 588534).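 Also: 0% = DMSO basal wells and 100% = positive control agonist at 10 µM.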 The essentials:
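Cell-based beta-lactamase reporter assay run in agonist mode: cells seeded and incubated 5 hrs at 37 C, compounds added and incubated 18 hrs at 37 C. CCF4 dye fluorescence read after 2 hrs at RT; EC50 and efficacy from Hill fits.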

The source of these data is PubChem BioAssay (NCATS).

“And” between values parts separate entries of the source, which are not always exact repeats. Equal values may be shown once. Results filed as inconclusive are left out. Unmarked numbers belong to inactive results. The source made the active and inactive calls. Calls follow the shape of the full dose curve.

Bile acid receptor (Homo sapiens), sequence (Q96RI1 whole entry, looked up): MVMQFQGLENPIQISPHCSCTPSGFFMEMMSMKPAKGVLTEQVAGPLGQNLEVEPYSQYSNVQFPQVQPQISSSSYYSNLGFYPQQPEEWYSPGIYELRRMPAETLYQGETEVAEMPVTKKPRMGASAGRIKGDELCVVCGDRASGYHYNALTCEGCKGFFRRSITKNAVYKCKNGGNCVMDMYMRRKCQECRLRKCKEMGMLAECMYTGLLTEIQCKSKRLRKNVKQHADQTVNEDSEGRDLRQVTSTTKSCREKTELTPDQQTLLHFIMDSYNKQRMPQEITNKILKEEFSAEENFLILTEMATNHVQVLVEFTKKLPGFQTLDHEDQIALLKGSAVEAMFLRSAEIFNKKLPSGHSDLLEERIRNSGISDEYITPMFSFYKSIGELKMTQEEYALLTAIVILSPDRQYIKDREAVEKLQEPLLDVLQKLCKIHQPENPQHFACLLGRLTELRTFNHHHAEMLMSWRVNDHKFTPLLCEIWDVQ
Peroxisome proliferator-activated receptor delta (Homo sapiens), sequence (Q03181 whole entry, looked up): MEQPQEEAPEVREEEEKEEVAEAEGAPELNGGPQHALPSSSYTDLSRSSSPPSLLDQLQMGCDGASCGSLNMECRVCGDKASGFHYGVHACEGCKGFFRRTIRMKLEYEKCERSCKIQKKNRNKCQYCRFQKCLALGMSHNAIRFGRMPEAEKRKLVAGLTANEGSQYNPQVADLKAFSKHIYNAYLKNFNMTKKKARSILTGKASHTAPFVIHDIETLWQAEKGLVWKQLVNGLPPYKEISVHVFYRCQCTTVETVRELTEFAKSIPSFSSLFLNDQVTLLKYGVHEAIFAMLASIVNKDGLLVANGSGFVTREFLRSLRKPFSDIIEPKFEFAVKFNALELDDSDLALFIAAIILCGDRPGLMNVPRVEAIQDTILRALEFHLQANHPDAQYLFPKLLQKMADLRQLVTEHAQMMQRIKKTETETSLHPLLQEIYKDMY

Turning to `CCOc1ccc(NC(=O)OC(C)C)cc1OCC`, the activation in test [1] is -1.45%. Further, the result in test [2] was inactive.
Turning to `O=Cc1cccc(Br)c1`, the activation in test [1] is -4.69%. Moreover, the compound was called inactive in test [2].
For `CC(=O)N(CCN(C(C)=O)C(C)=O)C(C)=O` the same measures were 1.43% and “inactive”.
Take `Cc1ncc[nH]1`: the activation in test [1] was -1.48%. Further, the compound was classed as inactive in test [2].
Take `C[Si]1(C)O[Si](C)(C)O[Si](C)(C)O[Si](C)(C)O1`: the activation in test [1] was -3.3%. Moreover, the call in test [2] was inactive.
For `C(=C/c1ccccc1)/c1ccccc1`, in test [1], the activation was -2.54%. The call in test [2] was inactive.
As for `CC1COCc2cc3c(cc21)C(C)(C)C(C)C3(C)C` (stereo not given), the activation in test [1] is 0.585%. Besides, the call in test [2] was inactive.
For `CCCCCCCCCCCCCCCCCCN` the same measures were 1.62% and “inactive”.
Regarding `Cl[Si](Cl)(c1ccccc1)c1ccccc1`, the activation in test [1] is 3.41%. Moreover, the compound was called inactive in test [2].
As for `Nc1cccc2c(=O)[nH][nH]c(=O)c12`, the activation in test [1] is 1.93%. Further, the compound was classed as inactive in test [2].
Take `CC(=O)OC(C)C`: the activation in test [1] was -1.76%. The compound was called inactive in test [2].
For `c1ccc(SCCSc2ccccc2)cc1` the same measures were -0.837% and “inactive”.
On to `CCCCCO`, for which, in test [1], the activation is -1.91%. For the same compound, in test [2], the compound was classed as inactive.
`CC(=O)CC(C)C`: the activation in test [1] was -0.151%. Further, the call in test [2] was inactive.
In the case of `CC(C)(C)c1n[nH]c(=O)n(N)c1=O`, the activation in test [1] is 2.05%. Besides, the call in test [2] was inactive.
For the compound `O=C(O)c1ccc([N+](=O)[O-])cc1`, in test [1], the activation was -2.8% and 1.45%. Also, the call in test [2] was inactive.
Take `CCCCCCCCCCCCO`: the activation in test [1] was -2.63%. Moreover, the compound was called inactive in test [2].
On to `Cc1ccc([N+](=O)[O-])c(C)c1`, for which the activation in test [1] was 0.441% and 0.298%. Also, in test [2], the call was inactive.
As to `CCCCC/C=C\C/C=C\CCCCCCCC(=O)O`, the activation in test [1] was -2.08% and -1.01%. Also, in test [2], the outcome was inactive.
Regarding `NC(=S)NNC(N)=S`, in test [1], the activation is 0.327% and 1.24%. Further, the call in test [2] was inactive.
On to `Cc1ccccc1OCC1CO1` (stereo not given), for which the activation in test [1] was -1.27%. For the same compound, the outcome in test [2] was inactive.
In the case of `Nc1ncnc2c1ncn2[C@H]1CC[C@@H](CO)O1`, the activation in test [1] is 0.029% and -3.36%. The result in test [2] was inactive.
As to `CCCCC/C=C/C=C/C=O`, the activation in test [1] was 3.19% and -0.429%. Besides, in test [2], the call was inactive.
`CC(N)CN` (stereo not given): the activation in test [1] was -2.35%. Further, in test [2], the compound was classed as inactive.
`Cc1ccc(S(=O)(=O)NC2CCCCC2)cc1`: in test [1], the activation is 0.615%. Moreover, in test [2], the outcome was inactive.
